The text below walks through data of ChEMBL document CHEMBL3988442, “University of Dundee, Small-Polar-MMV Screening Library” (2021).

Molecules are shown by their SMILES. About 900 (1.7%) of roughly 53,000 compounds showed an effect of 50% or more. What follows is part of a selection rich in strong results, with near analogues and random picks from the rest.

For the assay, the system named is Mycobacterium tuberculosis. Description: Cornell - Phenotypic assay to identify agents that inhibit growth of Mycobacterium tuberculosis. Format: functional. Particulars: 10 mM as filed; unlikely as a test dose. Set-up: scale not given: direction of the effect not stated beside the values.
As to `Nc1ccnc(-c2cc(NC3CCNCC3)nc3[nH]ccc23)c1`, the “Percent Effect” value came to 11.63%.

Regarding `Cc1noc(C)c1CNC(=O)C(C)Oc1ccccc1F` (configuration not stated), the “Percent Effect” value is recorded as -2.201%.

With `CC(c1cccnc1)N(C)C(=O)NCCOc1ccc(C#N)cc1` (configuration not stated), the “Percent Effect” value is on record as 12.58%.

For `CC1=N[C@@]2(CC[C@@H]3CN(C(=O)NCc4ccccc4C)C[C@@H]32)C(=O)N1`, the “Percent Effect” value is on record as 15.83%.

`CCOC(=O)[C@@H]1[C@@H](O)C(=O)N(C)C12CCN(C(=O)OC)CC2`: the “Percent Effect” value stood at -16.14%.

As for `CN(CC(=O)NCc1ccccn1)C1CCCN(c2cccnn2)C1` (configuration not stated), the “Percent Effect” value is reported as -22.52%.

On to `Cc1cc(NC(=O)Cn2ccc(=O)c3ccccc32)[nH]n1`, for which the “Percent Effect” value stood at -8.025%.

On to `CSCCC1c2nc[nH]c2CCN1Cc1cc(Cl)ccc1O` (configuration not stated), for which the “Percent Effect” value is recorded as 102.1%.

Regarding `CCn1cc2c(n1)CN(Cc1ccc(C)o1)CC2COCC1CC1.O=C(O)C(F)(F)F` (configuration not stated), the “Percent Effect” value is recorded as 32.3%.

For `CCOc1nnc(CN(C)C2CCCN(c3cccnn3)C2)s1` (configuration not stated), the “Percent Effect” value was 26.02%.

As for `COc1ccc(Cl)cc1-c1nc(N)nc(N(C)C)n1`, the “Percent Effect” value came to 31.47%.

For the compound `CCc1nn(-c2cc(Oc3cccc(C)c3)nc(C)n2)c(N)c1C#N`, the “Percent Effect” value came to 11.01%.

Take `Cn1nc(Br)c2c(NCCNc3ncccn3)ncnc21`: the “Percent Effect” value is listed as 7.21%.

As for `Cc1ccc(-n2nnc(C(=O)NCC3CCCCC3)n2)cc1`, the “Percent Effect” value is recorded as 32.3%.

For the compound `Cc1[nH]ccc1C(=O)N(Cc1ccc(O)cc1)CC1CC1`, the “Percent Effect” value came to 103.8%.

In the case of `CC(C)c1nc(N2CCC(N3CCCCCC3)CC2)c2cnn(C)c2n1`, the “Percent Effect” value was determined as 30.23%.

For the compound `Cc1noc(C)c1-c1ccc(C2CCCN2C(=O)c2cnn(C)c2)nc1` (configuration not stated), the “Percent Effect” value is reported as 1.498%.

For the compound `COc1ccc(N2CCN(C(=O)COc3c(C)occc3=O)CC2)cc1`, the “Percent Effect” value stood at 55.27%.

`Cc1nc(-c2ccncc2)nc(N(C)CCc2ccncc2)c1C`: the “Percent Effect” value came out at -4.993%.

For the compound `CN(C)C1Cc2ccccc2N(S(=O)(=O)c2ccc(C#N)cc2)C1` (configuration not stated), the “Percent Effect” value is 12.67%.

For `COc1ccc2[nH]cc(-c3ccnc(N4CCC(C)CC4)n3)c2c1`, the “Percent Effect” value was 24.84%.

For `O=S(=O)(NC1CCCCC12OCCO2)c1cc(Cl)cc(Cl)c1` (configuration not stated), the “Percent Effect” value was 16.3%.

As for `CCn1cc(NC(=O)CN2CCC(Oc3ccccc3C)CC2)c(C)n1`, the “Percent Effect” value is recorded as 45.29%.

On to `Cc1cc(C2CCC2)nc(N2CCC3(CCNC(=O)CC3)CC2)n1`, for which the “Percent Effect” value was 19.37%.

Regarding `Cc1ccc(-c2nc(CN3CC(n4nc(C)cc4C)C3)no2)cc1`, the “Percent Effect” value was 102.5%.

Turning to `O=C(O)c1cnc(N2CCCC2)nc1COc1ccc(F)cc1`, the “Percent Effect” value is listed as 38.38%.

Consider `CCc1c(C)nc(-n2nc(C3CC3)cc2NC(C)=O)[nH]c1=O`, for which the “Percent Effect” value is 9.536%.

Turning to `Cc1cc2ccccc2n1CCC(=O)N1CCCC1Cn1cccn1` (configuration not stated), the “Percent Effect” value was found to be 91.97%.

For the compound `c1cc(-c2n[nH]cc2-c2ccnc(N3CCCC3)n2)ccn1`, the “Percent Effect” value is listed as 22.12%.

Take `CCCS(=O)(=O)N1CCC(NC(=O)c2cc(CC)c(C)s2)CC1`: the “Percent Effect” value was -14.58%.

Regarding `COc1ccncc1NCc1cscn1`, the “Percent Effect” value came to 26.83%.

Turning to `OCCOc1cc(F)ccc1NCc1ccc(F)c(F)c1`, the “Percent Effect” value was 11.25%.

Regarding `COCc1cccc(CNc2cnn(C(C)(C)C)c(=O)c2Cl)c1`, the “Percent Effect” value came out at 17.4%.

For the compound `COc1ccccc1N1CCC(CNCc2ccc(C#N)cc2)C1` (configuration not stated), the “Percent Effect” value turned out to be 28.32%.

As for `Cc1cc(-c2ccnn2C)nc(C2CCCN(S(C)(=O)=O)C2)n1` (configuration not stated), the “Percent Effect” value came to 51.61%.

`Cc1nn(C)c(N(C)C)c1CNCc1nnc2n1CCCCC2.Cl`: the “Percent Effect” value turned out to be 67.58%.

On to `CN(Cc1ncc[nH]1)c1nc(-c2ccccn2)nc2c1CCNCC2`, for which the “Percent Effect” value was 56.27%.

In the case of `COCc1nnc(C(=O)N2CCCC(O)C2)o1` (configuration not stated), the “Percent Effect” value stood at -16.94%.

Turning to `O=C(O)c1ccc(CN2CCCC(Cc3ccn[nH]3)C2)cc1` (configuration not stated), the “Percent Effect” value came out at 18.19%.

For `Cc1nnsc1C(=O)NCc1nn(C2CCCC2)c2c1CCCC2`, the “Percent Effect” value is listed as 22.48%.

Turning to `COc1cc2c(cc1CN1CCC3(CCCN(C)C3=O)C1)OCCO2` (configuration not stated), the “Percent Effect” value was 14.22%.

With `CCc1nnc(CS(=O)(=O)c2ccc(C)c(C)c2)n1C`, the “Percent Effect” value is recorded as -14.67%.

As for `COCCOc1ccc(NCc2cccc3cn[nH]c23)cn1`, the “Percent Effect” value is 0.8667%.

Regarding `N#CCCn1nc(C(F)(F)F)c2c1CCCC2`, the “Percent Effect” value turned out to be -22.61%.

On to `Cc1cccc(-c2noc(CN3CC(n4cc(C)cn4)C3)n2)c1`, for which the “Percent Effect” value turned out to be 51.38%.

As to `COc1ccc2[nH]cc(-c3ccnc(NC4CCCC4)n3)c2c1`, the “Percent Effect” value was 104.1%.

Take `Cc1nn(C)c(Oc2ccccc2)c1CNC1CCCCNC1=O` (configuration not stated): the “Percent Effect” value is -7.334%.

With `COc1cc(CNCc2ccc(C(C)O)cc2)cc2c1OCO2` (configuration not stated), the “Percent Effect” value was 3.367%.

In the case of `CS(=O)(=O)C1CCN(S(=O)(=O)c2ccc(F)c(F)c2)CC1`, the “Percent Effect” value is 25.65%.

Regarding `COc1ccc(CNC(=O)C(NC(=O)Cc2ccccc2)C(C)C)cn1` (configuration not stated), the “Percent Effect” value is -38.43%.

`c1cncc(CN2CCCCC2c2ccc(Nc3cnccn3)nc2)c1` (configuration not stated): the “Percent Effect” value is on record as 29.23%.

On to `Cc1cccc(OCCN2CCC(c3ccnn3CCO)CC2)c1`, for which the “Percent Effect” value is -13.34%.

Consider `N[C@@H]1CCC[C@@H](Oc2ccc(F)cc2Oc2ccccc2)[C@@H]1O`, for which the “Percent Effect” value came out at -14.7%.

Regarding `Cc1cc(N2CCC(C(=O)O)(n3ccc(C(C)(C)C)n3)CC2)nc(N)n1`, the “Percent Effect” value is given as 5.557%.

With `O=C(O)CCCN1C[C@@H](c2ccccc2F)[C@@]2(CCCCC(=O)N2)C1`, the “Percent Effect” value is on record as 43.05%.

Take `CC(C)C[C@H](N)COc1cccc(F)c1Oc1cccc(Cl)c1`: the “Percent Effect” value was determined as 106.7%.

For the compound `Cn1cc(-c2cnc(N3CCCC3)nc2)cc1C(=O)O`, the “Percent Effect” value worked out at 95.84%.

Regarding `Cc1nc(C)n(CC2CCCN(CCC(=O)Nc3cc(C)on3)C2)n1` (configuration not stated), the “Percent Effect” value stood at -4.464%.

With `Cc1cc(C(F)(F)F)n2nc(C3CCN(S(=O)(=O)N(C)C)CC3)cc2n1`, the “Percent Effect” value was -8.533%.

As for `Cc1cnn(CC2CN(CC(=O)N(C)Cc3cnn(C)c3)CCO2)c1` (configuration not stated), the “Percent Effect” value is -28.01%.

In the case of `CN(C)CCN1CCC2(CC1)CN(c1cccnc1)C(=O)CO2`, the “Percent Effect” value was -2.61%.

For `CNS(=O)(=O)c1cc(C(=O)NC2CCOc3ccccc32)cc(C)c1C` (configuration not stated), the “Percent Effect” value is recorded as -0.5765%.

As for `CN1CCCN(c2nc(C3CCCC3)nc3c2cnn3C)CC1`, the “Percent Effect” value turned out to be 65.73%.

`Cc1ncsc1CNc1cccc(OCCN2CCCC2)c1`: the “Percent Effect” value is reported as 16.77%.

`COc1ccccc1C(O)CNCc1c(C(C)C)nn(C)c1N(C)C` (configuration not stated): the “Percent Effect” value is 50.62%.

With `CC(C)n1nccc1NC(=O)CN1CCc2sccc2C1`, the “Percent Effect” value is on record as 2.695%.

For the compound `Cc1ccc2[nH]c(C3CCN(CC(N)=O)CC3)nc2c1`, the “Percent Effect” value is -20.2%.
